Drawing on PubChem BioAssay (Tox21), this text covers Potency and activity change, negative = cytotoxicity for 21 compounds.

Values joined by “and” are separate entries in the source; they are usually repeats but may differ in a detail not shown here. Equal values may be shown once. Inconclusive results are not listed. Some structures have more than one record in an assay (separate samples or runs), and their calls can disagree. Active and inactive are the calls of the source. Calls come from the whole dose curve; as a rule, active = well fitted curve in the direction sought with a large enough effect in the repeat runs; inconclusive = weak or mixed curves; inactive = no such curve, though single readings can be large; an effect the other way counts as inactive or inconclusive.

Test [1] in a line: A CellTox Green Cytotoxicity Assay to monitor cytotoxicity in HepG2 cells - 32 hour (AID 1224883). Note: nearly all actives have a fitted effect of over 50% in size. A digest of the protocol: (§1)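 HepG2 cells were seeded together with the CellTox Green dye at 600 cells/well, left 5 h at 37 C/5% CO2, then given compounds in DMSO. Fluorescence from dye bound to dead-cell DNA was read repeatedly over 40 h of treatment at 37 C.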
The nature of test [2]: A CellTox Green Cytotoxicity Assay to monitor cytotoxicity in HEK293 cells - 8 hour (AID 1224884). Note: nearly all actives have a fitted effect of over 35% in size. The gist of the method: (§2)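 HEK293 cells premixed with CellTox Green dye were seeded at 600 cells/well and left 5 h at 37 C/5% CO2 before pin transfer of 23 nL compound in DMSO. Fluorescence from dye bound to dead-cell DNA was read during 40 h treatment.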
Test [3] is described as follows: qHTS RealTime-Glo MT Cell Viability Assay in HepG2 cells - 16 hour (AID 1224885). Note: nearly all actives have a fitted effect of over 50% in size. A digest of the protocol: (§3)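 HepG2 cells (600/well) were dispensed with RealTime-Glo reagents, incubated 5 h at 37 °C, then treated with compounds in DMSO for up to 40 h. Nonlytic NanoLuc luminescence reflecting viable cells was read at each stated time point.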
Test [4] in a line: qHTS RealTime-Glo MT Cell Viability Assay in HEK293 cells - 24 hour (AID 1224886). For activity change, negative = cytotoxicity: top concentration of the series differs between compounds. Note: nearly all actives have a fitted effect of over 50% in size. The gist of the method:
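HEK293 cells seeded with NanoLuc/prosubstrate reagent, rested 5 h at 37 C, then dosed and kept at 37 C up to 40 h. Nonlytic real-time luminescence from viable cells read at 0, 8, 16, 24, 32 and 40 h.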

Test [5] can be described thus: qHTS RealTime-Glo MT Cell Viability Assay in HEK293 cells - 8 hour (AID 1224887). For activity change, negative = cytotoxicity: top concentration of the series differs between compounds. Note: nearly all actives have a fitted effect of over 50% in size. The gist of the method: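 HEK293 cells mixed with RealTime-Glo reagents (NanoLuc plus cell-permeant prosubstrate) at 600 cells/well, preincubated 5 h at 37 C/5% CO2, then given 23 nL compound in DMSO. Nonlytic luminescence from viable cells was read at 0, 8, 16, 24, 32 and 40 h.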
Test [6] in a line: A CellTox Green Cytotoxicity Assay to monitor cytotoxicity in HEK293 cells - 16 hour (AID 1224888). Note: nearly all actives have a fitted effect of over 35% in size. The gist of the method:
as §2

Test [7] can be described thus: qHTS RealTime-Glo MT Cell Viability Assay in HepG2 cells - 0 hour (AID 1224889). Note: nearly all actives have a fitted effect of over 50% in size. A digest of the protocol: as §3
The nature of test [8]: A CellTox Green Cytotoxicity Assay to monitor cytotoxicity in HepG2 cells - 8 hour (AID 1224890). Note: nearly all actives have a fitted effect of over 45% in size. A digest of the protocol: as §1
Test [9] is described as follows: qHTS assay to identify small molecule antagonists of the estrogen receptor alpha (ER-alpha) signaling pathway using the BG1 cell line in the presence of 0.1 nM 17-beta-estradiol - cell viability counter screen (AID 1259241). Note: nearly all actives have a fitted effect of over 40% in size. The gist of the method:
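The cell line endogenously expresses full-length ER-alpha and carries four EREs driving luciferase. Cells are cultured 5 days hormone-free, treated 22 hr with compounds and 0.1 nM estradiol, then viability is read by fluorescence.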

Test [10] can be described thus: qHTS assay to identify small molecule antagonists of the androgen receptor (AR) signaling pathway using the MDA cell line in the presence of 0.5 nM R1881 - cell viability counter screen (AID 1259242). Note: nearly all actives have a fitted effect of over 45% in size. A digest of the protocol:
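MDA-kb2 cells (human breast carcinoma, stably carrying MMTV-luciferase reporter) were exposed to compounds with 0.5 nM R1881 (final) for 16 hr at 37C, 0% CO2; viability then read as live-cell protease fluorescence (CellTiter-Fluor, 30 min) in the same wells.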
% is set by controls: 0 for no effect and ±100 for the full control effect; potency is the fitted concentration of half-maximal effect.

Consider `[Cl][Sn]([c]1ccccc1)([c]1ccccc1)[c]1ccccc1`, for which the Potency was 2.61 µM (active) in [1]; 2.33 µM (active) in test [2]; 2.93 µM (active) in test [3]; 0.262 µM (active) in test [4]; 0.737 µM (active) in test [5]; 2.33 µM (active) in [6]. Also, the Potency in test [8] is 9.28 µM (active); in test [9], 4.11 µM (active); in test [10], 1.64 µM (active). Moreover, the activity change, negative = cytotoxicity in [7] is 2.43% [at 15.8 µM] (inactive).

Regarding `CCN`, the Potency entry in test [1], in [2], in test [3], in test [4], in test [5] and in test [6] was “inactive” throughout. Further, the Potency result in test [7], in test [8], in [9] and in test [10] was “inactive” throughout.

Take `COc1cc(N)c(Cl)cc1C(=O)NC1CN2CCC1CC2` (stereo not drawn): the Potency entry in [1], in test [2], in test [3], in [4], in test [5] and in [6] was “inactive” in each case. In addition, the Potency result in [7], in test [8], in [9] and in test [10] was “inactive” in each case.

Consider `COc1ccc([N+](=O)[O-])cc1O`, for which the Potency result in [1], in test [2], in test [3], in [4], in [5] and in test [6] was “inactive” throughout. For the same compound, the Potency result in test [7], in test [8], in [9] and in [10] was “inactive” in each case.

Consider `O=[N+]([O-])c1cc(C(F)(F)F)c(Cl)c([N+](=O)[O-])c1Cl`, for which the Potency is 21.9 µM (active) in test [1]; 38.9 µM (active) in test [3]; 6.16 µM (active) in [4]; 11 µM (active) in test [5]; 11 µM (active) in test [6]; 54.9 µM (active) in test [8]. In addition, the Potency in [9] is 61.1 µM (active); in test [10], 27.3 µM (active). The Potency result in test [2] and in [7] was “inactive” in each case.

In the case of `CN(CCCC(=O)c1cccnc1)N=O`, the Potency entry in [1], in [2], in [3], in test [4], in test [5] and in test [6] was “inactive” throughout. The Potency entry in test [7], in test [8], in test [9] and in [10] was “inactive” throughout.

As to `COS(=O)(=O)c1ccc(C)cc1`, the Potency result in [1], in [2], in test [3], in test [4], in test [5] and in [6] was “inactive” in each case. In addition, the Potency entry in [7], in [8], in test [9] and in [10] was “inactive” throughout.

On to `FC(F)(F)c1cccc(C2=CCN(CCc3ccc4ccccc4c3)CC2)c1`, for which the Potency entry in test [1], in [2], in [3], in test [4], in test [5] and in test [6] was “inactive” in each case. Further, the Potency entry in test [7], in test [8], in test [9] and in [10] was “inactive” throughout.

In the case of `Clc1ccc(C(c2ccccc2Cl)C(Cl)(Cl)Cl)cc1` (stereo not drawn), the Potency entry in test [1], in [2], in test [3], in test [6], in test [7] and in [8] was “inactive” throughout. The Potency entry in test [9] and in test [10] was “inactive” each time. In addition, the Potency in [4] is 49.3 µM (active) and inactive; in test [5], 49.3 µM (active) and inactive.

As for `Fc1cccc(Cl)c1CCl`, the Potency result in [1], in test [2], in test [3], in test [4], in [5] and in [6] was “inactive” in each case. Further, the Potency result in [7], in test [8] and in test [10] was “inactive” each time.

Regarding `Oc1ccc(I)cc1`, the Potency entry in test [1], in [2], in [3], in test [4], in test [5] and in test [6] was “inactive” throughout. Further, the Potency entry in test [7], in test [9] and in test [10] was “inactive” each time.

As to `CN(C)CCc1c[nH]c2cccc(O)c12`, the Potency result in [1], in test [2], in test [3], in [4], in [5] and in [6] was “inactive” throughout. The Potency result in [7], in test [8] and in [10] was “inactive” in each case.

In the case of `O=C(O)C1C2CCC(O2)C1C(=O)O` (stereo not drawn), the Potency entry in test [1], in test [2], in [3], in test [4], in test [5] and in [6] was “inactive” in each case. In addition, the Potency entry in test [7], in [9] and in test [10] was “inactive” in each case.

Regarding `O=C1C=CC(=O)c2ccccc21`, the Potency was 12.3 µM (active) in test [1]; 19.5 µM (active) in test [3]; 5.49 µM (active) in test [4]; 6.16 µM (active) in test [5]; 15.5 µM (active) in test [8]; 19.3 µM (active) in test [9]. In [10], the Potency is 30.6 µM (active). Besides, the Potency result in test [2] and in test [6] was “inactive” throughout.

For `Clc1ccc(COC(Cn2ccnc2)c2ccc(Cl)cc2Cl)cc1` (stereo not drawn), the Potency is 45.7 µM (active) and 54.7 µM (active) and 15.1 µM (active) in test [1]; 43.5 µM (active) in test [3]; 18.2 µM (active) and 21.8 µM (active) in test [4]; 20.4 µM (active) and 21.8 µM (active) in test [5]; “inactive and 54.7 µM (active)” in [8]. The Potency result in [2], in test [7] and in [9] was “inactive” in each case.

As for `OC(Cc1ccccc1Cl)(Cn1cncn1)C1(Cl)CC1` (stereo not drawn), the Potency entry in [1], in test [2], in test [3], in test [6], in [8] and in test [9] was “inactive” throughout. Further, the Potency entry in test [10] is “inactive”. Moreover, the Potency in test [4] was 54.9 µM (active); in test [7] it was 24.5 µM (active).

For the compound `O=c1[nH]c2ccccc2n1C1CCN(CCCC(c2ccc(F)cc2)c2ccc(F)cc2)CC1`, the Potency in [1] is 24.5 µM (active); in [3], 49 µM (active) and inactive; in test [4], 12.3 µM (active) and 16.9 µM (active); in test [5], 15.5 µM (active); in test [10], 54.5 µM (active) and inactive. Moreover, the Potency entry in test [2], in [6] and in test [7] was “inactive” in each case.

For the compound `C[C@]12Cc3nonc3C[C@@H]1CC[C@@H]1[C@@H]2CC[C@@]2(C)[C@H]1CC[C@]2(C)O`, the Potency entry in [1], in [2], in [3], in test [6], in test [7] and in test [9] was “inactive” each time. Also, in test [10], the Potency result is “inactive”. Besides, in test [4], the Potency is 19 µM (active).

Turning to `CC(=O)[O-].CC(=O)[O-].[Hg+2]`, the Potency in test [1] was 1.74 µM (active); in test [2] it was 43.6 µM (active); in test [3], 2.45 µM (active); in test [5], 2.19 µM (active); in [6], 24.5 µM (active); in test [7] it was 30.9 µM (active). Besides, the Potency in [8] was 3.09 µM (active); in test [9], 17.2 µM (active); in test [10] it was 7.7 µM (active).

Regarding `Oc1c(Cl)c(Cl)cc(Cl)c1Cl`, the Potency entry in test [1], in [2], in [3], in test [7], in [8] and in test [9] was “inactive” in each case. Besides, the Potency in test [4] was 47.6 µM (active).

For the compound `CS(=O)(=O)c1ccc(C(=O)C2C(=O)CCCC2=O)c([N+](=O)[O-])c1`, the Potency is 44.4 µM (active) in test [1]; 44.4 µM (active) in test [2]; 21.4 µM (active) in test [5]; 44.4 µM (active) in [6]; 39.6 µM (active) in [8]. The Potency result in test [3], in test [7], in [9] and in [10] was “inactive” in each case.
